In all, about 5,000 sequences were measured (“log2 normalized fluorescence”: median about 0.089, highest 2% from about 0.81 on). For the sample, the highest values were picked, then their nearest neighbours and some sequences at random.
The sequences below were run against MYC (p64);MAX (p21), in MYC:MAX (human;human, UniProt P01106-1;P61244-2 1-439;1-151, |) (assay: protein-binding microarray (anti-MAX antibody); PBM: 15 mM Tris-HCl pH 7.5, 100 mM KCl, 0.075% NP40, 7.5 mM beta-mercaptoethanol, 375 ng/ul BSA, 8 ng/ul poly(dA-dT):(dA-dT), 550 ng complex, 60 min, room tempe; high values mean tight binding). Conditions: protein: recombinant;recombinant; tags: 6xHis;6xHis; copies: 1;1; label: 3' end of printed strand (linker) attached to glass slide; dsDNA, one strand shown.
MYC (p64);MAX (p21), in MYC:MAX, sequence (P01106 16-454, chain 1 of 2): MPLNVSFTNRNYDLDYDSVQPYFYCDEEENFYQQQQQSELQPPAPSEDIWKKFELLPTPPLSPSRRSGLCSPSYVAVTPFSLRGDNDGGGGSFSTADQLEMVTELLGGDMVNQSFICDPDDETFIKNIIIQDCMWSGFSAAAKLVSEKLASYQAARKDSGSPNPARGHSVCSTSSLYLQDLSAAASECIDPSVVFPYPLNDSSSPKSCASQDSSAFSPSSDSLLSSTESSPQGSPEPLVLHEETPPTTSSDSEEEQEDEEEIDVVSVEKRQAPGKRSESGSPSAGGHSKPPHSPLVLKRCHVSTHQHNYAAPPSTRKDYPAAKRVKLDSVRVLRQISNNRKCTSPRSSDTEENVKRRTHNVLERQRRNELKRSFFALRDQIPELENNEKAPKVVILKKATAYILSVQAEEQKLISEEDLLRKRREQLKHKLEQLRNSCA
MYC (p64);MAX (p21), in MYC:MAX, sequence (P61244 other isoform, or with tags, fused parts or gaps |, chain 2 of 2): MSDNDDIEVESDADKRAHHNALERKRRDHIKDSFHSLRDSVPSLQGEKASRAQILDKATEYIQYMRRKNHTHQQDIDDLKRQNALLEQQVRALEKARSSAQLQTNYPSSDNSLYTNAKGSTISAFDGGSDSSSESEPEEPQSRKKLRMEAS
Procedure, shortened: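 Binding is reported as log2 normalized fluorescence. Recombinant His-tagged human MYC:MAX or MAX:MAX dimers expressed in E. coli (550 ng) were incubated with a custom Agilent glass array for 60 min at room temperature in Tris-KCl buffer, pH 7.5, containing NP40, BSA and poly(dA-dT) competitor. The array carried ~5000 unique 12-nt sequences, each spotted in triplicate and made double-stranded by primer extension, and bound protein was detected with anti-MAX and secondary antibodies and scanned at 543 nm.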

| Sequence | binding signal |
| --- | --- |
| CCGGCTGCCACGTGGTATTAATAGCTAAGATTACTATATCGACG | 0.82 log2 normalized fluorescence |
| CCGGCTGGAGCGTGGTATTAATAGCTAAGATTACTATATCGACG | 0.418 log2 normalized fluorescence |
| CCGGCTGGCACCCGGTATTAATAGCTAAGATTACTATATCGACG | 0.242 log2 normalized fluorescence |
| CCGGCTGAAAGCATGTATTAATAGCTAAGATTACTATATCGACG | 0.491 log2 normalized fluorescence |
| CCGGCTAACACGTGGAATTAATAGCTAAGATTACTATATCGACG | 0.812 log2 normalized fluorescence |
| CCGGCTGAGCGCAGGTATTAATAGCTAAGATTACTATATCGACG | 0.113 log2 normalized fluorescence |
| CCGGCTCAGACGTGGTATTAATAGCTAAGATTACTATATCGACG | 0.391 log2 normalized fluorescence |
| CCGGCCGTCACGTGGTATTAATAGCTAAGATTACTATATCGACG | 0.809 log2 normalized fluorescence |
| CCGGCTCACACGTCGTATTAATAGCTAAGATTACTATATCGACG | 0.506 log2 normalized fluorescence |
| CCGGCTGAACAAGTGTATTAATAGCTAAGATTACTATATCGACG | 0.224 log2 normalized fluorescence |
| CCGGCTGAATACCTGTATTAATAGCTAAGATTACTATATCGACG | 0.159 log2 normalized fluorescence |
| CCGGCTGCCACGAGGAATTAATAGCTAAGATTACTATATCGACG | 0.707 log2 normalized fluorescence |
| CCGGCTGAGCCATCGTATTAATAGCTAAGATTACTATATCGACG | 0.0938 log2 normalized fluorescence |
| CCGGCTGCATCGTGGTATTAATAGCTAAGATTACTATATCGACG | 0.636 log2 normalized fluorescence |
| CCGGCTGAGGCAAGGTATTAATAGCTAAGATTACTATATCGACG | 0.281 log2 normalized fluorescence |
| CCGGCTGCCACGTGGTGTTAATAGCTAAGATTACTATATCGACG | 0.763 log2 normalized fluorescence |
| CCGGCTGAGAACACGTATTAATAGCTAAGATTACTATATCGACG | 0.318 log2 normalized fluorescence |
| CCGGCTGACGCTTTGTATTAATAGCTAAGATTACTATATCGACG | 0.148 log2 normalized fluorescence |
| CCGGCTGAACGCTAGTATTAATAGCTAAGATTACTATATCGACG | 0.178 log2 normalized fluorescence |
| CCGGCAGTCACGTGGTATTAATAGCTAAGATTACTATATCGACG | 0.893 log2 normalized fluorescence |

| Sequence | binding signal |
| --- | --- |
| CCGGCCGACATGTAGTATTAATAGCTAAGATTACTATATCGACG | 0.368 log2 normalized fluorescence |
| CCGGCTGAACCGATGTATTAATAGCTAAGATTACTATATCGACG | 0.0618 log2 normalized fluorescence |
| CCGGCTGAACGTGAGTATTAATAGCTAAGATTACTATATCGACG | 0.437 log2 normalized fluorescence |
| CCGGCGGACACGTGCTATTAATAGCTAAGATTACTATATCGACG | 0.839 log2 normalized fluorescence |
| CCGGCTGAATCAATGTATTAATAGCTAAGATTACTATATCGACG | 0.252 log2 normalized fluorescence |
| CCGGCCGACACGTTGTTTTAATAGCTAAGATTACTATATCGACG | 0.661 log2 normalized fluorescence |
| CCGGCAGAGACGTGGTATTAATAGCTAAGATTACTATATCGACG | 0.387 log2 normalized fluorescence |
| CCGGCTAATACGTGGTGTTAATAGCTAAGATTACTATATCGACG | 0.417 log2 normalized fluorescence |
| CCGGCTGACACGTGATCTTAATAGCTAAGATTACTATATCGACG | 0.744 log2 normalized fluorescence |
| CCGGCTGATGAGCAGTATTAATAGCTAAGATTACTATATCGACG | -0.0208 log2 normalized fluorescence |
| CCGGCGGACACGTGTGATTAATAGCTAAGATTACTATATCGACG | 0.779 log2 normalized fluorescence |
| CCGGCTGACACGTGAACTTAATAGCTAAGATTACTATATCGACG | 0.796 log2 normalized fluorescence |
| CCGGCTGACACGTGGGATTAATAGCTAAGATTACTATATCGACG | 0.669 log2 normalized fluorescence |
| CCGGCTGAAACACAGTATTAATAGCTAAGATTACTATATCGACG | 0.249 log2 normalized fluorescence |
| CCGGCTGAACCTACGTATTAATAGCTAAGATTACTATATCGACG | 0.131 log2 normalized fluorescence |
| CCGGCGGCCACGTGGTATTAATAGCTAAGATTACTATATCGACG | 0.783 log2 normalized fluorescence |
| CCGGCTTACACGTGTTATTAATAGCTAAGATTACTATATCGACG | 1.05 log2 normalized fluorescence |
| CCGGCTGATACACGGTATTAATAGCTAAGATTACTATATCGACG | 0.262 log2 normalized fluorescence |
| CCGGCTGGCACGTGCTATTAATAGCTAAGATTACTATATCGACG | 0.722 log2 normalized fluorescence |
| CCGGCGCGCACGTGGTATTAATAGCTAAGATTACTATATCGACG | 0.813 log2 normalized fluorescence |

| Sequence | binding signal |
| --- | --- |
| CCGGCTGAATCTTGGTATTAATAGCTAAGATTACTATATCGACG | -0.0321 log2 normalized fluorescence |
| CCGGCCTACACGTGGTATTAATAGCTAAGATTACTATATCGACG | 0.805 log2 normalized fluorescence |
| CCGGCTAGCACGTGGCATTAATAGCTAAGATTACTATATCGACG | 0.803 log2 normalized fluorescence |
| CCGGCTGAATTACTGTATTAATAGCTAAGATTACTATATCGACG | 0.0701 log2 normalized fluorescence |
| CCGGCGCACACGTGGTATTAATAGCTAAGATTACTATATCGACG | 0.906 log2 normalized fluorescence |
| CCGGCCCGCACGTGGTATTAATAGCTAAGATTACTATATCGACG | 0.749 log2 normalized fluorescence |
| CCGGCTTAATCGTGGTATTAATAGCTAAGATTACTATATCGACG | 0.374 log2 normalized fluorescence |
| CCGGCTGAGTAGTGGTATTAATAGCTAAGATTACTATATCGACG | 0.0775 log2 normalized fluorescence |
| CCGGCTGACACGTGTGGTTAATAGCTAAGATTACTATATCGACG | 0.792 log2 normalized fluorescence |
| CCGGCCACCACGTGGTATTAATAGCTAAGATTACTATATCGACG | 0.975 log2 normalized fluorescence |
| CCGGCCCACACGTGGTGTTAATAGCTAAGATTACTATATCGACG | 0.705 log2 normalized fluorescence |
| CCGGCTGAAGGACTGTATTAATAGCTAAGATTACTATATCGACG | 0.0114 log2 normalized fluorescence |
| CCGGCTGAGACGTGGTCTTAATAGCTAAGATTACTATATCGACG | 0.229 log2 normalized fluorescence |
| CCGGCTTACACGTGGTCTTAATAGCTAAGATTACTATATCGACG | 0.679 log2 normalized fluorescence |
| CCGGCTCACGATGGGGCTTAATAGCTAAGATTACTATATCGACG | 0.398 log2 normalized fluorescence |
| CCGGCAGACACGCGATATTAATAGCTAAGATTACTATATCGACG | 0.437 log2 normalized fluorescence |
| CCGGCTGGCACGTGGGATTAATAGCTAAGATTACTATATCGACG | 0.708 log2 normalized fluorescence |
| CCGGCTCACATGTGGTATTAATAGCTAAGATTACTATATCGACG | 0.918 log2 normalized fluorescence |

— PMC5515408, “Sequence-specific DNA binding by MYC/MAX to low-affinity non-E-box motifs”
